Laboratory results: PubChem BioAssay AID485317 (Broad Institute, 2010)
In all, about 290,000 compounds went through this assay and about 11,000 (3.8%) were called active. This is one part of a sample in which actives are shown more often than they occur.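 The calls were made as follows: active = mean replicate inhibition above about 79%, with every replicate also reaching it (limit read from the data); inconclusive = only one of the two criteria met; inactive = mean below limit and not every replicate reaching it.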

Target: FAD-linked sulfhydryl oxidase ALR (Homo sapiens) (UniProt P55789)
Experiment: ALR-catalysed DTT oxidation blockers – biochemical, H2O2 detection, HRP-luminol luminescence, single point, primary screen (AID 485317)
Settings: purified ALR, hits give high values, concentration not given here

Sequence of FAD-linked sulfhydryl oxidase ALR (Homo sapiens) (P55789 whole entry, looked up): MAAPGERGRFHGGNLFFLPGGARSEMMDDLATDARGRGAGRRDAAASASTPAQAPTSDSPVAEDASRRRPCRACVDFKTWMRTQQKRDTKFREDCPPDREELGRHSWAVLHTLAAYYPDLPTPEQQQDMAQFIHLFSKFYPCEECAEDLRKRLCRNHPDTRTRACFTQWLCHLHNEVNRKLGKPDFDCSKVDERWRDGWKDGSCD

Compound | inhibition
CC(C)(C)OC(=O)NCCCCCNC(=O)c1[nH]cnc1C(=O)Nc1nccs1 | -6.55% (inactive)
Nc1nnc(SCC(=O)Nc2ccc3nc(SCC(=O)Nc4ccccc4)sc3c2)s1 | -42% (inactive)
COc1ccc(C(=O)O)cc1S(=O)(=O)NCc1cccnc1 | -5.82% (inactive)
O=C1C=C(c2ccnc3cc(Cl)ccc23)C[C@@H](c2ccc3c(c2)OCO3)C1 | -0.313% (inactive)
Cc1ccc(S(=O)(=O)N2CCN(C(=O)CN3C(=O)NC(C)(c4ccc(Cl)cc4)C3=O)CC2)c(C)c1 (stereo unspecified) | -8.79% (inactive)
COc1cccc(C(=O)CC(=O)C(=O)Nc2ccc([N+](=O)[O-])cc2C)c1 | 7.39% (inactive)
COc1ccc(NC(=O)CN2C(=O)CSC2=O)cc1 | 21.6% (inactive)
C=CCn1c(SCC(=O)Nc2ccc(NC(C)=O)cc2)nc2sc(C)c(C)c2c1=O | -2.72% (inactive)
O=C(CCC(=O)c1cccs1)Nc1nc2ccccc2s1 | -15.5% (inactive)
CCc1nnc(NS(=O)(=O)c2ccc(NS(=O)(=O)c3ccccc3)cc2)s1 | 35.6% (inactive)
Cc1nc(NNC(=O)c2ccccc2)cc(-c2ccccc2)n1 | 90.8% (active)
Cc1ccc(CNC(=O)c2cc(-c3ccccc3C)n(CC3CC(c4cccc([N+](=O)[O-])c4)=NO3)n2)cc1 (stereo unspecified) | -3.66% (inactive)
CS(=O)(=O)N1CCN=C1SCc1ccc(F)cc1 | 98.4% (active)
O=C(CCCOc1ccccc1)NNC(=O)c1ccc(Cl)cc1 | 3.44% (inactive)
CCc1nnc(NS(=O)(=O)c2ccc(NC(=S)NC(=O)c3cccs3)cc2)s1 | 63.2% (inactive)
O=C(O)c1ccccc1C(=O)Nc1ccccc1[N+](=O)[O-] | -2.15% (inactive)
O=C(Nc1ccccc1C(=O)O)c1ccc(N2C(=O)C3CC=CCC3C2=O)cc1 (stereo unspecified) | 2.58% (inactive)
C=CCNC(=O)C1CC2c3ccccc3C1c1ccccc12 (stereo unspecified) | -7.82% (inactive)
Nc1c(N(CCCO)C(=O)C2CCCC2)c(=O)[nH]c(=O)n1Cc1ccccc1 | 2.17% (inactive)
CCOC(=O)c1sc(=NC(=O)c2ccc(Br)cc2)n(C)c1C | -3.96% (inactive)
C=CCn1c(CNC(=O)c2ccco2)nnc1SCC(=O)c1ccc(OC)cc1 | 29.4% (inactive)
COc1ccccc1N(CCOc1ccccc1)S(=O)(=O)c1ccccc1 | -0.946% (inactive)
COc1cc(OC)cc(-c2nc3nc(C)c(CCC(=O)NCc4ccco4)c(C)n3n2)c1 | 0.656% (inactive)

Compound | inhibition
CCOc1ccc(-n2c(SCC(=O)Nc3ccc(OC)cc3)nc3sc4c(c3c2=O)CCN(C)C4)cc1 | 98.6% (active)
O=C(O)C(c1ccccc1)N1C(=O)/C(=C\c2ccc(-c3cccc(Cl)c3)o2)SC1=S (stereo unspecified) | 98.2% (active)
Cc1ccc(-c2cc(=O)[nH]c(NCc3ccccc3)n2)cc1 | -7.47% (inactive)
CCc1ccc(NC2Nc3cc(C)nn3S2)cc1 (stereo unspecified) | 97.5% (active)
Cc1ccn(CCC(=O)N2c3ccccc3CC2C)n1 (stereo unspecified) | -7.69% (inactive)
Cc1ccsc1C(=O)NNC(=O)COc1ccc(Br)cc1 | -3.21% (inactive)
COc1ccc(C(CNC(=O)c2ccc(NS(=O)(=O)c3ccc(F)c(C)c3)cc2)N(C)C)cc1 (stereo unspecified) | -5.64% (inactive)
COc1ccc(-c2ccc(CCC(=O)O)n2-c2ccc(O)cc2)cc1 | 95.3% (active)
COc1ccccc1NS(=O)(=O)c1ccc(C(=O)N2CCN(c3ccccc3O)CC2)cc1 | 30.3% (inactive)
Cn1c(CC2Sc3ccccc3NC2=O)nnc1SCC(=O)c1ccc(Cl)cc1 (stereo unspecified) | 92.8% (active)
Cc1ccc(-c2nn(-c3ccccc3)cc2CN(Cc2ccccc2)C(=O)CCC(=O)O)o1 | 97.6% (active)
COc1cc(C=NNC(=O)c2cccnc2)ccc1OC(=O)c1ccccc1F | 20.1% (inactive)
COc1cccc(CNC(=O)CN2C(=O)NC(Cc3ccccc3)(c3ccccc3)C2=O)c1 (stereo unspecified) | -2.85% (inactive)
CCOc1ccccc1Oc1cn[nH]c1-c1ccc(OC)cc1O | 59.2% (inactive)
O=C(/C=C/c1cccc([N+](=O)[O-])c1)NCCSCc1ccco1 | 98.5% (active)
O=C(NCc1ccccc1)C1=C[C@@H](c2ccccc2)C[C@@H](OCCCCO)O1 | -16.2% (inactive)
COc1ccc(C2NC(=O)c3ccccc3N2)cc1 (stereo unspecified) | 0.0966% (inactive)
CCn1nnc2cc(C(=O)Nc3ccc(C(=O)OC(C)C)cc3)ccc21 | -0.266% (inactive)
Fc1ccc(NC(=S)N2CCc3[nH]c4ccccc4c3C2)cc1 | 3.4% (inactive)
CCn1c(-c2ccncc2)n[nH]c1=S | 65.5% (inactive)
COc1ccc(NC(=O)CCC(=O)N2CCN(S(=O)(=O)c3ccc(C)cc3)CC2)c(OC)c1 | -6.29% (inactive)
CCSC1=NCCN1S(=O)(=O)c1ccc(F)cc1 | -3.09% (inactive)
COc1ccc2oc(-c3cccc(NC(=O)CSc4ccc(Cl)cc4)c3)nc2c1 | -8.13% (inactive)

Compound | inhibition
COc1cccc(NC(=O)CN(C)C(=O)CSC(=S)N2CCCC2)c1 | -14.6% (inactive)
CCN(CC)CCn1c2c(c(SCC(=O)Nc3ccc(C(C)C)cc3)nc1=O)CCC2 | -219% (inactive)
CC1CCCCC12NC(=O)N(CC(=O)Nc1ccc(S(=O)(=O)Nc3ncccn3)cc1)C2=O (stereo unspecified) | 91.2% (active)
CC1CCN(C(=O)CCNC(=O)c2ccccc2)CC1 | 0.139% (inactive)
COc1ccc(C(=O)NCC2CCCN2S(=O)(=O)c2cccs2)cc1OC (stereo unspecified) | -12.1% (inactive)
CC(=O)Nc1ccc(S(=O)(=O)Nc2nc(-c3ccc(C(C)(C)C)cc3)cs2)cc1 | 14.9% (inactive)
COc1ccc(S(=O)(=O)NCCCc2ccccc2)cc1 | -2.65% (inactive)
CC(=O)Nc1ccc(-c2nc3ccccc3o2)cc1 | -1.09% (inactive)
O=C1CCCC(O)=C1N=Nc1ccc(S(=O)(=O)N2CCOCC2)cc1 | -10.4% (inactive)
CCCc1nnc(SCC(=O)Nc2ccc(C(=O)OCC)cc2)o1 | 99.2% (active)
Cc1[nH]c2ccccc2c1/C=N\NC(=O)Cn1nnc(-c2ccccc2)n1 | -18.5% (inactive)
N#Cc1ccc(OCC(=O)NC(=O)NC2CCS(=O)(=O)C2)cc1 (stereo unspecified) | -0.0725% (inactive)
COc1ccc(Nc2ccc([N+](=O)[O-])cn2)cn1 | -22.9% (inactive)
COc1cccc(C(=O)OCC(=O)c2[nH]c(C)c(C(C)=O)c2C)c1 | -3.4% (inactive)
COc1cc(C(=S)NC2CCCCC2)ccc1O | 98.5% (active)
c1ccc2c(CSCc3nc4ccccc4[nH]3)cccc2c1 | 98.7% (active)
CC(=O)N1CCOc2ccc(S(=O)(=O)N3CCN(c4cccc(C(F)(F)F)c4)CC3)cc21 | -1.95% (inactive)
O=C(c1cnccn1)N1CCN(S(=O)(=O)c2cccc(Cl)c2)CC1 | -2.25% (inactive)
COc1ccccc1C(=O)Nc1ccc(Nc2ccccc2)cc1 | -2.18% (inactive)
O=C(CSc1nc2ccccc2c(=O)n1Cc1ccc(F)cc1)NCC1CCCO1 (stereo unspecified) | -7.08% (inactive)
COc1ccc2[nH]c(C(=O)N3CCN(C)CC3)c(C)c2c1 | -19.3% (inactive)
O=C(CSc1nnc(Nc2ccccc2)s1)Nc1cccnc1Cl | 4.27% (inactive)
CCOC(=O)CSc1nc(C)c(Oc2ccc(Cl)cc2Cl)c(=O)[nH]1 | -20.9% (inactive)

Compound | inhibition
CCCCCN(C(=O)CCC(=O)OCC(=O)NC1CCC(C)CC1)c1c(N)n(CCCC)c(=O)[nH]c1=O (stereo unspecified) | -10.8% (inactive)
CCN(C(=O)COC(=O)/C=C/c1nc2ccccc2s1)C1CCS(=O)(=O)C1 (stereo unspecified) | 94.6% (active)
COc1ccc(C(=O)N2CCN(c3ccc(C(C)=O)cc3F)CC2)cc1S(=O)(=O)NC1CC1 | 2.33% (inactive)
Oc1c(C(c2ccco2)N2CCC3(CC2)OCCO3)sc2ncnn12 (stereo unspecified) | -33.4% (inactive)
C[C@@H]1NC(=O)[C@@]2(C)[C@@H](c3ccccc3)[C@H]3COc4ccccc4[C@@H]3N2C1=O | 0.598% (inactive)
Cc1cccc(NC(=O)c2ccc(S(=O)(=O)N(C)c3ccccc3)cc2)n1 | -13.4% (inactive)
Cc1ccc(C(=O)OCC(=O)N2CCCCCC2)cc1S(=O)(=O)N1CCOCC1 | -22.6% (inactive)
O=C(CCl)NNc1cccc(Cl)n1 | 98.1% (active)
O=C(NCCC1CCCCN1S(=O)(=O)c1ccccc1)C(=O)NCC1CCCO1 (stereo unspecified) | -4.14% (inactive)
O=C(CSc1nc2ccc(Nc3nc(N4CCOCC4)nc(N4CCOCC4)n3)cc2s1)NCc1ccco1 | 98.7% (active)
CCc1ccc(NC(=O)CN2C(=O)COc3ccc(S(=O)(=O)N4CCCC4)cc32)cc1 | -3.09% (inactive)
Cc1[nH]c2ccccc2c1C(=O)C(C)Sc1nnc(C2CC2)o1 (stereo unspecified) | -3.37% (inactive)
COc1ccc(NC(=O)CSc2nnc(C3CC3)n2C)cc1S(=O)(=O)N1CCCCC1 | -0.755% (inactive)
O=C(CN1CCOC1=O)N1CCCC(Nc2ccc(F)c(F)c2)C1 (stereo unspecified) | 12.5% (inactive)
COC(=O)CNS(=O)(=O)c1ccc(Cc2ccc(S(=O)(=O)NCC(=O)OC)cc2)cc1 | 99.2% (active)
Cc1cc(SCC(=O)c2ccccc2)nc(SCC(=O)c2ccccc2)n1 | 1.19% (inactive)
Cc1noc(C)c1NC(=O)Nc1cccc2c1O[C@H](CN(C)C(=O)Nc1ccccc1)[C@@H](C)CN([C@H](C)CO)C2=O | 1.38% (inactive)
Cc1ccc(C)c(C(=O)COC(=O)Cn2[nH]c(=O)c3ccccc3c2=O)c1 | -2.55% (inactive)
CC(CNC(=O)Cn1cnc2c(OCc3ccccc3)ncnc21)c1ccccc1 (stereo unspecified) | -1.23% (inactive)
OCCn1c(-c2ccccc2)csc1=Nc1ccccc1 | 99% (active)
CN(C)/C=C1/C(=O)Nc2ccccc21 | 98.8% (active)
CC(=O)c1ccc(S(=O)(=O)Nc2ccc(-c3ccc4nncn4n3)cc2)cc1 | -13.1% (inactive)
